This is a sample that favours compounds with a hit; in the whole collection about 19% have one here.
TDP1 block – TDP1 (human) enzyme inhibition; recombinant TDP1, AlphaScreen DNA substrate cleavage; Q9NUW8; Potency, µM (doses to about 130 µM), hits mostly inhibitors; 350,000 compounds, 0.28% hits; also: nearly all actives have a fitted effect of over 40% in size
Target sequence (Q9NUW8 whole entry, looked up): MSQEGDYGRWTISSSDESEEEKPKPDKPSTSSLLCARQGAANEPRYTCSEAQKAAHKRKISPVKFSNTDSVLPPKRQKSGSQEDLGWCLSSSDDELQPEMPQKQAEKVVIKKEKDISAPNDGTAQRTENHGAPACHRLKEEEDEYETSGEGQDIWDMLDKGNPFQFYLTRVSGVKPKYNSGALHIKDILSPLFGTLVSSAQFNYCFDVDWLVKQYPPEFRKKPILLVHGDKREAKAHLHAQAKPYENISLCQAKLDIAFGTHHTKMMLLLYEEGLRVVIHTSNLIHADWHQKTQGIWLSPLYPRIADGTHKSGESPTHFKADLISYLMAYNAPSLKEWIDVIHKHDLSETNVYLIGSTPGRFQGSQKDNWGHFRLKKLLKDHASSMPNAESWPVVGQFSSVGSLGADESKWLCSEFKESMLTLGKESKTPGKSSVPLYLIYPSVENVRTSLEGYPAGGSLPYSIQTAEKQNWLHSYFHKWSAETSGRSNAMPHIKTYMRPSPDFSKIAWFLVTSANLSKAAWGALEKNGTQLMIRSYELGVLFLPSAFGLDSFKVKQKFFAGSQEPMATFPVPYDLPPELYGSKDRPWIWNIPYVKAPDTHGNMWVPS
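Compounds were preincubated with Tdp1 (1 nM final) for 15 min at room temperature before substrate (15 nM final) started a 5 min reaction; beads (10 ug/ml final) were then added for 10 min before AlphaScreen detection.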
TDP1 cell noCPT – qHTS for Inhibitors of human tyrosyl-DNA phosphodiesterase 1 (TDP1): qHTS in cells in absence of CPT | DT40 Tdp1-/- hTDP1 cells, no CPT, ATP luminescence, 48 h | Potency, µM (series often up to 46.2 µM), usual class: inhibitors | 420,000 compounds, 15% hits | AID 686978, 2013; also: nearly all actives have a fitted effect of over 55% in size
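Compound effects on proliferation are scored in DT40 Tdp1-/-;hTDP1 cells in the absence of CPT. ATP levels (CellTiter-Glo luminescence) are recorded after a ≥48 hr, 37 °C incubation.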
ELG1 DNA repair – blocks ELG1-dependent DNA repair in HEK293T cells. Potency, µM (titrated, usually from 46.1 µM), hits mostly inhibitors. HEK293T ELG1-luciferase reporter, luminescence, 16 h; DNA damage induced by 5-fluorouridine. 330,000 compounds, 2.3% hits; also: nearly all actives have a fitted effect of over 55% in size
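DMSO vehicle served as the neutral condition. Each well held 2,000 cells given 5-fluorouridine plus compound; after 16 hr at 37 °C/5% CO2, ONE-Glo was added and luciferase measured 30 min later.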
IL1B secr inh – inhibitors of inflammasome signaling (IL-1 beta secretion) | THP-1 LPS/ATP IL-1B secretion, AlphaLISA, 16 h; stronger effect = lower value | activity change, % at 57.5 µM | 360,000 compounds, 4.7% hits | AID 743279; in the data active = activity change below about -50%; inconclusive = mostly about -30% to -49%
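THP-1 cells pretreated 1 hr with compounds (up to 57.5 uM final), then stimulated with LPS (250 ng/mL final) plus ATP (1.25 mM final); secreted IL-1B measured by AlphaLISA after 16 hr, decreased signal indicating inhibition.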
Giardia kill – Giardia lamblia killing; Giardia lamblia trophozoite viability; activity change, % at 7.66 µM, hits read low; 340,000 compounds, 0.15% hits; AID 540267; in the data active = activity change below about -80%; inconclusive = between about -30% and that limit;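 also: parasites exposed to compound for two days anaerobically before the ATP read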
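Viability, read as ATP luminescence: trophozoites at 100 cells/well, compound added, 48 hrs anaerobic at 37 deg C, then 15-30 min room-temperature development before reading.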
TDP1 cell CPT – growth inhibition of DT40 Tdp1-/-;hTDP1 cells with camptothecin (screen for TDP1 inhibitors); 420,000 compounds, 12% hits; chicken DT40 Tdp1-/-;hTDP1 cells + 20 nM CPT, ATP luminescence, 48 h; Potency, µM (highest dose often 46.2 µM), most hits filed as inhibitors; also: nearly all actives have a fitted effect of over 55% in size
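Chicken DT40 Tdp1-/- cells complemented with human TDP1, 400 cells/well, exposed to compounds plus 20 nM camptothecin for at least 48 h at 37 C; viability read as ATP content by CellTiter-Glo luminescence.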
A number is an active result; [ ] = remark or other dose. Unless noted, calls follow the shape of the dose curve; as a rule, active = well fitted curve in the direction sought with a large enough effect; inconclusive = small, poorly fitted or top-dose-only effect, or another doubt; inactive = no such curve, though single readings can be large; an effect the other way counts as inactive or inconclusive.

For CCOc1ccc(CNC(=O)c2ccc3c(c2)N(Cc2ccccc2)CCS3)cc1 the results were TDP1 block inactive, TDP1 cell noCPT 13µM and TDP1 cell CPT inconclusive.
`COc1ccccc1CNc1nc(NCc2ccccc2)nc2ccsc12` gave TDP1 cell noCPT 15µM, IL1B secr inh -100 and TDP1 cell CPT 23µM.
For COc1ccc(N(Cc2ccccc2)C(=O)c2nc(S(C)(=O)=O)ncc2Cl)cc1 the results were TDP1 block inactive, TDP1 cell noCPT 0.46µM and TDP1 cell CPT 0.73µM.
`CC(=O)c1ccc(-c2cnc3c(NC=O)cc(-c4ccc(C(=O)N5CCOCC5)cc4)cn23)cc1` gave TDP1 cell noCPT 21µM, IL1B secr inh inactive and TDP1 cell CPT 16µM.
Screening Cc1[nH]c(C)c(S(=O)(=O)N2c3ccccc3CC2C)c1C(=O)N1CCCCC1 (stereo not given) returned TDP1 block inactive, TDP1 cell noCPT inactive, ELG1 DNA repair inactive, IL1B secr inh inactive, Giardia kill inactive and TDP1 cell CPT inactive.
CCc1ccc(S(=O)(=O)c2cn(Cc3ccccc3)c3cc(N4CCCC4)c(F)cc3c2=O)cc1 was read as TDP1 block inactive, TDP1 cell noCPT inconclusive and TDP1 cell CPT inconclusive.
For CCOc1ccc(NC(=O)c2c(NCc3cccnc3)sc3c2CCC(C)C3)cc1 (stereo not given) the results were TDP1 block inactive, TDP1 cell noCPT 14.6µM and TDP1 cell CPT 14.6µM.
Screening CCOc1ccc(NC(=O)CSc2oc(-c3cccs3)nc2S(=O)(=O)c2ccc(C)cc2)cc1 returned TDP1 block inactive, TDP1 cell noCPT 3.3µM and TDP1 cell CPT 12µM.
Cc1cc(O)c(C(=O)/C=C/c2ccccc2)c(=O)o1 was read as TDP1 cell noCPT inconclusive, ELG1 DNA repair inactive, IL1B secr inh inactive, Giardia kill inactive and TDP1 cell CPT inconclusive.
For CC1CCCN(C(=O)c2nn(C)c3c2CS(=O)(=O)c2ccccc2-3)C1 (stereo not given) the results were TDP1 block inactive, TDP1 cell noCPT inactive, ELG1 DNA repair inactive, IL1B secr inh inactive, Giardia kill inactive and TDP1 cell CPT inactive.
Screening Cc1sc(NC(=O)CSc2nnc(C(C)C)n2C)c(C#N)c1C returned TDP1 block inactive, TDP1 cell noCPT inactive, ELG1 DNA repair inactive, IL1B secr inh inactive, Giardia kill inactive and TDP1 cell CPT inactive.
For Cc1ccc(CNC(=O)CCc2c(C)nn(-c3ccc(N4CCOCC4)nn3)c2C)cc1 the results were TDP1 block inactive, TDP1 cell noCPT inconclusive, ELG1 DNA repair inactive, IL1B secr inh inactive, Giardia kill inactive and TDP1 cell CPT inactive.
Cn1ccc2c(N3CCCCCC3)cc3c(c21)C1CCC3C1 (stereo not given) was read as TDP1 cell noCPT 12µM, IL1B secr inh inactive and TDP1 cell CPT 15µM.
O=C1c2ccccc2NC(c2ccc([N+](=O)[O-])cc2)N1O (stereo not given) was read as TDP1 block inactive, TDP1 cell noCPT 18.4µM, ELG1 DNA repair inconclusive, IL1B secr inh inactive, Giardia kill inactive and TDP1 cell CPT 20.6µM.
`CCOC(=O)c1cc(-c2ccc(OC)cc2)n(CCC(=O)NC2CCN(Cc3ccccc3)CC2)c1C` gave TDP1 block inactive, TDP1 cell noCPT 20.6µM, ELG1 DNA repair inconclusive, IL1B secr inh inactive, Giardia kill inactive and TDP1 cell CPT inconclusive.
COc1ccc(OC)c(NC(=O)CS(=O)(=O)Cc2nc(-c3ccc(C)cc3)oc2C)c1 was read as TDP1 block inactive, TDP1 cell noCPT inconclusive and TDP1 cell CPT inconclusive.
Cc1ccc(C(=O)/C=C/c2cc(C#N)n(C)c2C)cc1 was read as TDP1 block inactive[0.0935 µM], TDP1 cell noCPT inconclusive, ELG1 DNA repair inconclusive, IL1B secr inh inactive, Giardia kill inactive and TDP1 cell CPT inactive.
COc1ccc(-n2nc(C(=O)NCC(=O)NCCCN3CC(C)CC(C)C3)c3ccccc3c2=O)cc1OC (stereo not given) was read as TDP1 block inactive, TDP1 cell noCPT inactive, ELG1 DNA repair inactive, IL1B secr inh inactive, Giardia kill inactive and TDP1 cell CPT inactive.
Screening Cc1ccccc1N1CC(C(=O)N2CCCCCC2)CC1=O (stereo not given) returned TDP1 cell noCPT inactive, ELG1 DNA repair inactive, IL1B secr inh inactive, Giardia kill inactive and TDP1 cell CPT inactive.
For CCCCNc1nc(Oc2ccc(=O)n(-c3ccccc3)n2)nc(N(CC)CC)n1 the results were TDP1 block inactive, TDP1 cell noCPT inconclusive and TDP1 cell CPT inconclusive.
Screening Cc1ccc(Cn2c(=N)n(CC(=O)c3ccccc3)c3ccccc32)cc1 returned TDP1 block inconclusive, TDP1 cell noCPT 3.7µM, ELG1 DNA repair inconclusive, IL1B secr inh -82, Giardia kill inactive and TDP1 cell CPT 7.3µM.
Cc1ccc(S(=O)(=O)N2CCCCC2C(=O)N(C)c2ccccc2)cc1 (stereo not given) was read as TDP1 cell noCPT 15µM, ELG1 DNA repair inactive, IL1B secr inh inactive, Giardia kill inactive and TDP1 cell CPT 16µM.
Screening Cc1c(CCO)c(=O)oc2n[nH]c(-c3ccccc3)c12 returned TDP1 block inactive, TDP1 cell noCPT inactive, ELG1 DNA repair inactive, IL1B secr inh -60.6, Giardia kill inactive and TDP1 cell CPT inactive.
Screening CC1Cc2ccccc2N1C(=O)CSc1nnc(-c2ccc(S(=O)(=O)N3CCCC3)cc2)o1 (stereo not given) returned TDP1 block inactive, TDP1 cell noCPT 16.4µM, ELG1 DNA repair inconclusive, IL1B secr inh inactive, Giardia kill inactive and TDP1 cell CPT inconclusive.
Screening CC[n+]1c(C)sc2c3ccsc3ccc21 returned TDP1 block inactive, TDP1 cell noCPT 16.4µM, ELG1 DNA repair inactive, IL1B secr inh inactive, Giardia kill inactive and TDP1 cell CPT 23.1µM.
`COc1cccc2c1cc1c(=O)n(CC(=O)NC3CC3)nc(C)n12` gave TDP1 block inactive, TDP1 cell noCPT inconclusive and TDP1 cell CPT inactive.
For CC(=O)c1ccccc1-c1ccc2c(c1)CC(CNC(=O)c1ccnc(Cl)c1)O2 (stereo not given) the results were TDP1 cell noCPT 21µM and TDP1 cell CPT 23µM.
For COc1ccccc1NC(=O)c1c(NCc2ccc(C)o2)sc2c1CCCCC2 the results were TDP1 block inactive, TDP1 cell noCPT 6.51µM and TDP1 cell CPT 5.8µM.
For CCn1c(CNc2ccc(Cl)cc2)nnc1SCc1ccccc1 the results were TDP1 block inactive, TDP1 cell noCPT inconclusive, ELG1 DNA repair inconclusive, IL1B secr inh -76, Giardia kill inactive and TDP1 cell CPT inconclusive.
